Measurements taken from the supplement of paper PMC11150407.
Where a name gives a salt, the structure may show the parent alone. The whole screen tested about 2,100 compounds, of which about 180 (8.6%) showed an effect of 50% or more. The full list was thinned out, with strong results kept by preference.

Each compound was assayed on MOLM1 and UCSD/AML1 (averaged) (assay: cell viability relative to DMSO control (POC); higher = less growth inhibition). Settings: 1 µM; 72 h.
Protocol: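 Primary viability screen in the 3q26 EVI1-high AML cell lines MOLM1 and UCSD/AML1 (1.5e3 cells/well, 384-well), compounds at 1 uM for 72 h. ATP CellTiter-Glo read-out given as percent of viable cells over DMSO control (POC), averaged over duplicates. DMSO was the negative control and 5 uM etoposide the positive control. This mapping covers the MicroSource Spectrum and Selleck anticancer libraries (drug names).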
`CC(C)C1=CC2=CC[C@@H]3[C@](C)(CCC[C@@]3(C)C(=O)O)[C@H]2CC1` was tested, and the cell viability was 103%. With `CC(=O)O[C@H]1C[C@@H](OC(C)=O)C(C)(C)[C@@H]2C[C@@H](OC(C)=O)[C@]3(C)[C@H](CC[C@@]4(C)[C@H](c5ccoc5)OC(=O)[C@H]5O[C@@]534)[C@@]12C` the cell viability was 83.3%. `COc1ccc(-c2cc(=O)c3c(O)c(OC)c(O[C@@H]4O[C@H](CO[C@@H]5O[C@@H](C)[C@H](O)[C@@H](O)[C@H]5O)[C@@H](O)[C@H](O)[C@H]4O)cc3o2)cc1` was tested, and the cell viability was 101%. Compound `CC(C)C[C@H](NC(=O)[C@H](Cc1ccccc1)NC(=O)c1cnccn1)B(O)O` [Bortezomib (Velcade)] has a cell viability of 0.861%. `CSCCC(N)C(=O)NC(CC(C)C)C(=O)NC(Cc1ccccc1)C(=O)O` (configuration not stated) showed a cell viability of 97.7%. For `CC(C)C[C@H](NC(=O)[C@@H](O)[C@H](N)Cc1ccccc1)C(=O)O` [Ubenimex (Bestatin)], the cell viability was 66.5%. `COc1ccc(-c2cc(=O)c3c(OC)c(OC)c(OC)c(OC)c3o2)cc1OC` showed a cell viability of 75.6%. `C[C@H]1COC2(CCN(c3nc(=O)c4cc(C(F)(F)F)cc([N+](=O)[O-])c4s3)CC2)O1` (racemic) [BTZ043 racemate] gave a cell viability of 83.5%. Work on `NC(=O)c1ncn([C@@H]2O[C@H](CO)[C@@H](O)[C@H]2O)n1` yielded a cell viability of 94.7%. `NC(=O)c1ncn([C@@H]2O[C@H](CO)[C@@H](O)[C@H]2O)c1N` was tested, and the cell viability was 119%. Compound `Nc1ccn([C@@H]2O[C@H](CO)[C@@H](O)C2(F)F)c(=O)n1` [Gemcitabine HCl (Gemzar)] has a cell viability of 10.8%. Compound `N=c1ccn2c(n1)O[C@H]1[C@H](O)[C@@H](CO)O[C@H]12` has a cell viability of 5.77%. `Nc1ccn([C@@H]2O[C@H](CO)[C@@H](O)[C@@H]2O)c(=O)n1` was tested, and the cell viability was 8.69%. Compound `Nc1ccn([C@@H]2O[C@H](CO)[C@@H](O)[C@@H]2O)c(=O)n1` [Cytarabine] has a cell viability of 7.02%. In the case of `O=c1[nH]cnc2c1ncn2[C@@H]1O[C@H](CO)[C@@H](O)[C@H]1O`, the cell viability is reported as 109%. `Nc1ccn([C@@H]2O[C@H](CO)[C@@H](O)C2(F)F)c(=O)n1` [Gemcitabine (Gemzar)] was tested, and the cell viability was 8.79%. `C[N+](C)(C)CCOP(=O)(O)OP(=O)([O-])OC[C@H]1O[C@@H](n2ccc(N)nc2=O)[C@H](O)[C@@H]1O` was tested, and the cell viability was 85.3%. `COC(=O)[C@H](OC(C)=O)[C@H]1C(C)(C)[C@H](OC(C)=O)[C@@H]2CC3=C4CC(=O)O[C@@H](c5ccoc5)[C@]4(C)CC[C@@H]3[C@@]1(C)C2=O` was tested, and the cell viability was 94.8%. In the case of `COc1cc2c(cc1OC)C(=O)OC2`, the cell viability is reported as 103%. `COc1ccc2c(c1)OC[C@@H](Cc1ccc(OC)c(OC)c1)[C@H]2O` was tested, and the cell viability was 96.9%. For `CC(=O)O[C@@H]1CC2C(C)(C)C(=O)C3OC3[C@]2(C)C2CC[C@@]3(C)[C@H](c4ccoc4)OC(=O)C4OC43[C@@]21C` (some centres not stated), the cell viability was 95.3%. `CC(C)c1c(O)ccc2c1CCC1[C@@](C)(C=O)CCC[C@]21C` (some centres not stated) was tested, and the cell viability was 96.4%. `C[C@@H]1CC[C@@]2(OC1)O[C@H]1C[C@H]3[C@@H]4CC[C@@H]5C[C@@H](O)CC[C@]5(C)[C@H]4CC[C@]3(C)[C@H]1[C@@H]2C` was tested, and the cell viability was 97.4%. Work on `CN(NC(=O)CC(=O)NN(C)C(=S)c1ccccc1)C(=S)c1ccccc1` [Elesclomol] yielded a cell viability of 1.23%. Work on `O=C(OOC(=O)c1ccccc1)c1ccccc1` yielded a cell viability of 101%. With `O=C(CC(=O)c1ccccc1)c1ccccc1` the cell viability was 80.9%. With `CCCCCCCCCCCCCCCCCCOCC(O)CO` (configuration not stated) the cell viability was 85%. `COc1ccc(-c2coc3cc(O)ccc3c2=O)cc1` gave a cell viability of 108%. Compound `CC12CCCC(O)(C1)C1CC(C)(C)C1CC2` (stereo not drawn) [beta-CARYOPHYLLENE ALCOHOL] has a cell viability of 111%. Work on `CC(=O)OC1CCC23CC1(C)CCC2C(C)(C)CC3OC(C)=O` (configuration not stated) yielded a cell viability of 96.1%. `COc1cc2ncnc(Nc3ccc(F)c(Cl)c3)c2cc1NC(=O)/C=C/CN1CCCCC1` showed a cell viability of 50.9%. `CCOc1cc2ncc(C#N)c(Nc3ccc(F)c(Cl)c3)c2cc1NC(=O)/C=C/CN(C)C` [Pelitinib (EKB-569)] gave a cell viability of 14.4%. Compound `CCOc1cc2ncc(C#N)c(Nc3ccc(OCc4ccccn4)c(Cl)c3)c2cc1NC(=O)/C=C/CN(C)C` [Neratinib (HKI-272)] has a cell viability of 14.7%. With `CN(C)C/C=C/C(=O)Nc1cc2c(Nc3ccc(F)c(Cl)c3)ncnc2cc1O[C@H]1CCOC1` [Afatinib (BIBW2992)] the cell viability was 52.9%. For `COc1ccc2cc([C@H](C)CO)ccc2c1`, the cell viability was 103%. In the case of `COC(=O)C[C@H]1C(C)(C)[C@@H](O)[C@@H]2CC3=C4C=C(OC)O[C@@H](c5ccoc5)[C@]4(C)CCC3[C@@]1(C)C2=O` (stereo partly drawn) [3-DEOXO-3beta-HYDROXYMEXICANOLIDE 16-ENOL ETHER], the cell viability is reported as 100%. `CCOC(=O)C(Cc1ccc(O)cc1)NC(C)=O` (configuration not stated) showed a cell viability of 105%. `C/C(=C\C(=O)Nc1ccccc1C(=O)O)c1ccc2ccccc2c1` showed a cell viability of 104%. Work on `COc1cc(C/C=C/c2ccccc2)c(OC)cc1O` yielded a cell viability of 93.6%. For `COc1cc(O)c(C)c(O)c1`, the cell viability was 106%. For `COc1ccc(C(=O)CC(=O)O)c2c1C=CC(C)(C)O2`, the cell viability was 99.5%. With `CC(C)=CCC/C(C)=C/CC/C(C)=C/CC/C(C)=C/CC/C(C)=C/CC/C(C)=C/CC/C(C)=C/CC/C(C)=C/CC/C(C)=C/CO` the cell viability was 83.6%. `O=c1c(-c2ccc(O)cc2)coc2c([C@@H]3O[C@H](CO)[C@@H](O)[C@H](O)[C@H]3O)c(O)ccc12` showed a cell viability of 120%. In the case of `CN1CCCC(n2nc(Cc3ccc(Cl)cc3)c3ccccc3c2=O)CC1` (configuration not stated), the cell viability is reported as 101%. `CNC(=O)c1cc(COc2nnc(Nc3ccc(Cl)cc3)c3ccoc23)ccn1` [Telatinib (BAY 57-9352)] was tested, and the cell viability was 94.5%. `Clc1ccc(Nc2nnc(Cc3ccncc3)c3ccccc23)cc1` [Vatalanib dihydrochloride (PTK787)] showed a cell viability of 44.6%. With `C=C(C)[C@H]1COc2cc3oc(=O)ccc3cc2O1` the cell viability was 93.3%. Compound `CC(C)C[C@@H](C(=O)N[C@H](C(=O)OC1CCCC1)c1ccccc1)[C@H](O)C(=O)NO` [Tosedostat (CHR2797)] has a cell viability of 77.5%. Compound `O=C([O-])c1ccccc1O.[Na+]` has a cell viability of 102%. `COc1ccc2[nH]c([S+]([O-])Cc3ncc(C)c(OC)c3C)nc2c1` (configuration not stated) was tested, and the cell viability was 92.4%. With `COc1c(C)cnc(Cn2cnc3c(Cl)nc(N)nc32)c1C` the cell viability was 4.8%. Compound `COc1cc(-c2coc3cc(O)c(OC)c(O)c3c2=O)cc(O)c1OC` has a cell viability of 90.5%. With `O=C(O)c1cc(=O)c2cccc(O)c2[nH]1` the cell viability was 102%. `C[C@H]1O[C@@H](O[C@H]2[C@@H](O)C[C@H](O[C@H]3[C@@H](O)C[C@H](O[C@H]4CC[C@@]5(C)[C@H](CC[C@@H]6[C@@H]5CC[C@]5(C)[C@@H](C7=CC(=O)OC7)CC[C@]65O)C4)O[C@@H]3C)O[C@@H]2C)C[C@H](O)[C@@H]1O` showed a cell viability of 2.44%. Work on `C[C@H]1O[C@@H](O[C@H]2[C@@H](O)C[C@H](O[C@H]3[C@@H](O)C[C@H](O[C@H]4CC[C@@]5(C)[C@H](CC[C@@H]6[C@@H]5C[C@@H](O)[C@]5(C)[C@@H](C7=CC(=O)OC7)CC[C@]65O)C4)O[C@@H]3C)O[C@@H]2C)C[C@H](O)[C@@H]1O` yielded a cell viability of 3.03%. Compound `CO[C@H]1O[C@H](CO)C(O[C@@H]2OC(C(=O)O)[C@@H](O[C@H]3O[C@H](COS(=O)(=O)O)C(O[C@@H]4OC(C(=O)O)[C@@H](O[C@H]5O[C@H](CO)C(O[C@@H]6OC(C(=O)O)[C@@H](O[C@H]7O[C@H](COS(=O)(=O)O)C(O[C@@H]8OC(C(=O)O)=C[C@H](O)C8OS(=O)(=O)O)[C@H](O)[C@H]7NC(C)=O)[C@H](O)[C@H]6O)[C@H](O)[C@H]5NC(C)=O)[C@H](O)[C@H]4O)[C@H](O)[C@H]3NC(C)=O)[C@H](O)[C@H]2O)[C@H](O)[C@H]1NC(C)=O` (some centres not stated) has a cell viability of 86.8%. `COc1cc(O)c(C(C)=O)c(OC)c1` was tested, and the cell viability was 101%. `O=C(/C=C/C(=O)Oc1ccccc1C(=O)O)Oc1ccccc1C(=O)O` showed a cell viability of 110%. `C[C@H]1C(=O)CC[C@@H]2[C@]1(C)CC[C@H]1[C@@]2(C)CC[C@@]2(C)[C@@H]3CC(C)(C)CC[C@]3(C)CC[C@]12C` gave a cell viability of 113%. Compound `COc1cc2oc3cc(OC)c(OC)c(CC=C(C)C)c3c(=O)c2c(O)c1CC=C(C)C` has a cell viability of 99.9%. Compound `CCCCCC1C(=O)CCC1CC(=O)O` (configuration not stated) has a cell viability of 86.2%. Work on `O=C(O[C@@H]1Cc2c(O)cc(O)cc2O[C@@H]1c1cc(O)c(=O)c2c(O)c(O)cc([C@H]3Oc4cc(O)cc(O)c4C[C@H]3OC(=O)c3cc(O)c(O)c(O)c3)c2c1)c1cc(O)c(O)c(O)c1` yielded a cell viability of 108%. Compound `Cc1cc(O)c2c(c1)C(=O)c1cccc(O)c1C2=O` [Chrysophanic acid (Chrysophanol)] has a cell viability of 93.8%. For `Cc1cc(O)c2c(c1)C(=O)c1cccc(O)c1C2=O`, the cell viability was 115%. Compound `O=C(O)c1cc(O)c(=O)c2c(O)c(O)ccc2c1` has a cell viability of 108%. `CCC(C)C(NC)C(=O)O` (configuration not stated) gave a cell viability of 118%. In the case of `COC(=O)c1ccc2c(C(=Nc3ccc(N(C)C(=O)CN4CCN(C)CC4)cc3)c3ccccc3)c(O)[nH]c2c1` [BIBF1120 (Vargatef)], the cell viability is reported as 11.9%. With `CC(=O)c1ccc[nH]1` the cell viability was 92.8%. `C=CC(C)(O)CCC1C(=C)CC(OC(C)=O)C2C(C)(C)CCCC12C` (configuration not stated) was tested, and the cell viability was 98.6%. In the case of `O=C1CC[C@]23/C=C/C(=O)NCCCCNCCCNC(=O)/C=C/c4ccc(c2c4)O[C@@H]3C1`, the cell viability is reported as 97.1%. Compound `COC1=CC(c2cc3ccccc3[nH]2)=N/C1=C\c1[nH]c(C)cc1C` [Obatoclax mesylate (GX15-070)] has a cell viability of 18.7%. `CC1(C)O[C@H]2[C@H](O)C[C@](O)(C(N)=O)C[C@H]2O1` gave a cell viability of 94.1%. For `CC1(C)[C@@H](O)CC[C@]2(C)[C@H]3C(=O)C=C4[C@H]5C[C@@](C)(C(=O)O)CC[C@]5(C)CC[C@@]4(C)[C@]3(C)CC[C@@H]12` [18alpha-GLYCYRRHETINIC ACID], the cell viability was 95.3%. `COc1c(O)cccc1O` was tested, and the cell viability was 97.7%. With `COc1cc2c(Oc3ccc4[nH]c(C)cc4c3F)ncnc2cc1OCCCN1CCCC1` [Cediranib (AZD2171)] the cell viability was 66.3%. `COc1cc(Nc2c(C#N)cnc3cc(OCCCN4CCN(C)CC4)c(OC)cc23)c(Cl)cc1Cl` [Bosutinib (SKI-606)] gave a cell viability of 21.3%. With `COc1cc2ncnc(Nc3ccc(F)c(Cl)c3)c2cc1OCCCN1CCOCC1` [Gefitinib (Iressa)] the cell viability was 84.9%.
